# Test results as given in the supplement of paper PMC3334620.
# Whole data set: some 33,000 sequences, median “E-score (-0.5 to 0.5)” near -0.013, cut for the highest 2% near 0.3. What follows is part of a selection rich in the highest values, with near analogues and random picks from the rest.
# Molecular target: T1, Msn1 (UniProt P22148)
# T1 sequence: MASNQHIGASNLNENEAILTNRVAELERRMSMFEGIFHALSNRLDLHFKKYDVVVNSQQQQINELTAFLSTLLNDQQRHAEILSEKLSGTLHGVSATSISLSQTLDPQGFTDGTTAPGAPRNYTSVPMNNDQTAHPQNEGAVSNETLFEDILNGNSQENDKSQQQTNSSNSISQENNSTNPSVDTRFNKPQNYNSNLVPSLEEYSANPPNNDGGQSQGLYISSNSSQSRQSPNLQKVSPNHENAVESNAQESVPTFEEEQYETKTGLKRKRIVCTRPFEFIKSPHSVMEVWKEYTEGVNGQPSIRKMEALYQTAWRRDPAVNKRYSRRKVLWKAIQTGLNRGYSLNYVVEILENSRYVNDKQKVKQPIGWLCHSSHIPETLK
# Assay: PBM E-score (8-mer binding enrichment) (E-score (-0.5 to 0.5)); higher = stronger / more preferred TF binding
# Conditions: protein concentration: 200 nM; construct: GST-full length
# Procedure: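 Universal 'all 10-mer' protein binding microarrays (Agilent AMADID 015681) probed with GST-tagged S. cerevisiae TFs (full-length or DBD) made by in vitro transcription/translation (PURExpress), about 100-200 nM. Bound TF was detected with fluorescent anti-GST. Each ungapped 8-mer (which stands for itself and its reverse complement) is scored by the PBM enrichment score (E-score), a modified Wilcoxon-Mann-Whitney statistic from -0.5 to +0.5, computed with the Universal PBM Analysis Suite. Scale: above 0.35 generally sequence-specific binding.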
row,Sequence,PBM E-score
1,CGATACCG,-0.0866
2,AGTTGTGC,-0.273
3,CTGACAAA,0.37
4,ATATTAAA,0.344
5,CACCCGTA,-0.0199
6,GTGAGACA,0.315
7,CTGAAAGC,0.0584
8,CTGGACAC,0.29
9,CCCAGACC,-0.348
10,CTTGTCCC,0.47
11,ACGTCCTG,0.0274
12,CAGACACG,0.147
13,AAACGAGC,-0.0279
14,CGGACGAG,0.0588
15,CGACAAAA,0.423
16,ATGTCAAG,0.217
17,AGTCTCCG,0.159
18,ATCCGGGA,-0.0993
19,AATTAGCG,0.0486
20,CTTGTCCA,0.464
21,TCATATGA,0.297
22,AGGATACG,-0.105

row,Sequence,PBM E-score
1,GACATGCC,0.337
2,GAGGACTC,-0.078
3,ACTGGACA,0.374
4,GTGCGGGA,-0.0606
5,CGACATCC,0.0825
6,ACATGTTA,0.199
7,ATGAAGTC,-0.0197
8,GCCTACAA,-0.0308
9,AGTGTCTC,0.0356
10,GCCCGTCA,-0.234
11,ACTTGTCG,0.297
12,CACATGAC,-0.0252
13,CGTAGCTA,-0.123
14,ATAGACAT,0.428
15,CCTGATAG,-0.222
16,GACCCCCA,-0.377
17,GCGGCCGA,-0.0302
18,AGTCTTGC,-0.0197
19,GAATGTAA,-0.0699
20,CAAAAAGA,0.0247
21,GGACAACA,0.337
22,GCGCTTGA,0.00998

row,Sequence,PBM E-score
1,CTTTGTGA,0.126
2,ATTGTGTG,-0.0187
3,AGCATACC,-0.0756
4,AATGTCAT,0.46
5,AACAGAGT,0.128
6,CGAATGTC,0.386
7,AATGACAA,0.29
8,GTGTACAC,0.162
9,AAAAATGT,0.335
10,GAGCCGCC,-0.217
11,CATGTCAG,0.208
12,GAATGTGA,0.076
13,CCGTGAAC,0.0411
14,GACATGCA,0.276
15,GCTCCCTA,-0.334
16,ATCCTTAA,-0.126
17,AAGGACCC,-0.0634
18,ACAAATAT,0.404
19,GATTCACC,-0.145
20,CGGGACAA,0.463
21,CGGACAAG,0.418
22,AGAGCCGC,-0.0659

row,Sequence,PBM E-score
1,CGAGTGCG,0.0204
2,GCTAGGAC,0.267
3,CCAAATTC,0.0869
4,TACTTCAA,0.16
5,TCACTAGA,0.0764
6,GTATGGAA,-0.0401
7,ACGTCGCT,-0.211
8,CCCAAGGG,-0.22
9,ACCGACAA,0.268
10,CGCCCTTA,-0.0904
11,TAAGGATA,0.13
12,CACATTAC,0.0152
13,AGCATGTA,0.0635
14,AACGCTAA,-0.0499
15,CGCTGACG,-0.24
16,TGGTACCA,-0.0646
17,CCAGCTAG,-0.16
18,GTATGACA,0.294
19,ACACATAG,0.0311
20,CGAAACCG,0.0338
21,AAATATAA,0.272
22,AACATGAC,0.0901
